# Measured values published in the supplement of paper PMC12494721.
# Where a name gives a salt, the structure may show the parent alone.
# How the values were obtained:
# Conditions in all cases: incubation time: 27 h, anaerobic, 37 °C;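 for the amine columns active = adjusted P below 0.05 in both replicates with a change the same way and a mean fold change under 0.8 or over 1.25; inactive = the rest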
# [1] = tested on: Clostridium sporogenes DSM 1664; assay: growth (OD595) fold change vs plate DMSO controls (fold change (ratio)); higher = more growth
# Procedure, shortened: (§1)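 Growth is expressed as the fold change relative to the median of the DMSO control wells on each plate. Cultures in mGAM were grown anaerobically in 96-well plates for 27 h at 37 °C, shaken, and read at 595 nm. Readings were blank-subtracted, corrected for compound background with 20 µM compound solutions in water, and converted to OD with a calibration factor of 5. Fold changes above 1.5 were set to NA, and each value is the mean of 2 biological replicates.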
# [2] = tested on: Escherichia coli IAI1; assay: as above
# Procedure, shortened: as §1
# [3] = tested on: Klebsiella aerogenes DSM 30053; assay: as above
# Procedure, shortened: as §1
# [4] = tested on: Ruminococcus gnavus DSM 108212; assay: as above
# Procedure, shortened: as §1
# [5] = tested on: Klebsiella aerogenes DSM 30053; assay: fold change of Histamine concentration vs plate DMSO controls (fold change (ratio)); higher = more amine produced, active = hit call of the paper (significant change in both replicates, either direction)
# Procedure, shortened: (§2)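 Anaerobic mGAM cultures of four gut bacterial strains were grown at 37 °C for 27 h in 80 µL wells, starting at OD 0.1 before 1:1 dilution. Compounds were at 20 µM final (sweeteners 50 µM). Whole cultures were extracted with cold acetonitrile/methanol containing 0.1% formic acid and centrifuged. Amines were quantified by LC–triple-quadrupole MS (dynamic MRM) against external calibration curves and drift-corrected within batch. Each value is the fold change versus plate DMSO controls, averaged over 2 biological replicates.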
# [6] = tested on: Clostridium sporogenes DSM 1664; assay: fold change of Tryptamine concentration vs plate DMSO controls (fold change (ratio)); higher = more amine produced, active = hit call of the paper (significant change in both replicates, either direction)
# Procedure, shortened: as §2
# [7] = tested on: Ruminococcus gnavus DSM 108212; assay: as above
# Procedure, shortened: as §2
# [8] = tested on: Escherichia coli IAI1; assay: fold change of Putrescine concentration vs plate DMSO controls (fold change (ratio)); higher = more amine produced, active = hit call of the paper (significant change in both replicates, either direction)
# Procedure, shortened: as §2
# [9] = tested on: Klebsiella aerogenes DSM 30053; assay: as above
# Procedure, shortened: as §2
# [10] = tested on: Escherichia coli IAI1; assay: fold change of Cadaverine concentration vs plate DMSO controls (fold change (ratio)); higher = more amine produced, active = hit call of the paper (significant change in both replicates, either direction)
# Procedure, shortened: as §2
# [11] = tested on: Klebsiella aerogenes DSM 30053; assay: as above
# Procedure, shortened: as §2
# [12] = tested on: Ruminococcus gnavus DSM 108212; assay: fold change of 2-Phenylethylamine concentration vs plate DMSO controls (fold change (ratio)); higher = more amine produced, active = hit call of the paper (significant change in both replicates, either direction)
# Procedure, shortened: as §2
SMILES,growth [1],growth [2],growth [3],growth [4],fold change of Histamine concentration [5],fold change of Tryptamine concentration [6],fold change of Tryptamine concentration [7],fold change of Putrescine concentration [8],fold change of Putrescine concentration [9],fold change of Cadaverine concentration [10],fold change of Cadaverine concentration [11],fold change of 2-Phenylethylamine concentration [12]
CN1CCN(c2c(F)cc3c(=O)c(C(=O)O)cn4c3c2OCN4C)CC1 [Marbofloxacin] (20 µM),0.0155,0.0185,0.139,1.36,0.107 (active),0.0554 (active),0.992 (inactive),0.616 (active),0.607 (active),0.231 (active),0.932 (inactive),1.04 (inactive)
CC(C)(C)NCC(O)c1cc(O)cc(O)c1 (stereo not drawn) [Terbutaline hemisulfate] (20 µM),0.98,1.02,1.05,1.11,1.02 (inactive),1.05 (inactive),1.06 (inactive),1.05 (inactive),0.985 (inactive),0.932 (inactive),0.993 (inactive),1.06 (inactive)
CC(C)Cn1cnc2c(N)nc3ccccc3c21 [Imiquimod] (20 µM),1.1,0.977,1.02,0.323,0.998 (inactive),0.888 (inactive),0.149 (active),0.988 (inactive),1.02 (inactive),1.04 (inactive),1 (inactive),0.162 (active)
CCCCC1=NC2(CCCC2)C(=O)N1Cc1ccc(-c2ccccc2-c2nnn[nH]2)cc1 [Irbesartan] (20 µM),1.11,1.03,1.01,1.21,1.05 (inactive),0.968 (inactive),0.947 (inactive),1.02 (inactive),1.01 (inactive),1.01 (inactive),0.995 (inactive),0.929 (inactive)
c1ccc2c(c1)Cc1ccccc1-2 [Fluorene] (20 µM),1,1.04,1.07,1.09,0.932 (inactive),0.97 (inactive),1 (inactive),1.05 (inactive),1.02 (inactive),0.914 (inactive),1.02 (inactive),0.967 (inactive)
CCOC(=O)c1c(N)sc2c1CCN(Cc1ccccc1)C2 [Tinoridine hydrochloride] (20 µM),1.15,0.977,0.967,1.14,1.03 (inactive),0.982 (inactive),0.922 (inactive),1.01 (inactive),1 (inactive),0.954 (inactive),0.976 (inactive),0.875 (inactive)
CCN[C@H]1C[C@H](C)S(=O)(=O)c2sc(S(N)(=O)=O)cc21 [Dorzolamide hydrochloride] (20 µM),1.23,1.05,1.02,1.15,0.991 (inactive),0.996 (inactive),0.977 (inactive),1.06 (inactive),0.977 (inactive),0.965 (inactive),0.993 (inactive),0.992 (inactive)
N=C(N)Nc1ccc(C(=O)Oc2ccc3cc(C(=N)N)ccc3c2)cc1 [Nafamostat Mesylate] (20 µM),1.04,0.933,0.99,0.967,0.92 (inactive),0.959 (inactive),0.91 (inactive),1.04 (inactive),1.06 (inactive),1.04 (inactive),1.01 (inactive),0.948 (inactive)
C[N+](C)(C)C[C@H](O)CC(=O)[O-] [Levocarnitine] (20 µM),0.997,1,0.994,0.966,1.04 (inactive),0.955 (inactive),1.07 (inactive),1.02 (inactive),1.03 (inactive),0.929 (inactive),1.09 (inactive),1.22 (inactive)
CCN1/C(=C/C=C/C=C/c2sc3ccccc3[n+]2CC)Sc2ccccc21 [Dithiazanine iodide] (20 µM),0.625,0.879,0.837,1.24,0.924 (inactive),0.849 (inactive),0.749 (active),1.05 (inactive),1.01 (inactive),1.07 (inactive),0.995 (inactive),0.699 (active)
OCC1(O)OC[C@@H](O)[C@@H](O)[C@H]1O (stereo partly drawn) [Psicose] (50 µM),1.08,1.01,1.03,1.03,1.03 (inactive),0.991 (inactive),0.992 (inactive),1.04 (inactive),1.04 (inactive),0.967 (inactive),1.01 (inactive),0.942 (inactive)
C[C@@H]1C[C@H]2[C@@H]3C[C@H](F)C4=CC(=O)C=C[C@]4(C)[C@@]3(F)[C@@H](O)C[C@]2(C)[C@@]1(O)C(=O)CO [Flumethasone] (20 µM),1.02,1,1.01,1.2,0.997 (inactive),0.979 (inactive),1.01 (inactive),0.991 (inactive),0.989 (inactive),1.04 (inactive),0.991 (inactive),0.972 (inactive)
CO/N=C(\C(=O)N[C@@H]1C(=O)N2C(C(=O)[O-])=C(C[n+]3cccc4c3CCC4)CS[C@H]12)c1csc(N)n1 [Cefpirome sulfate] (20 µM),0.00168,0.00447,0.0713,0.108,0.122 (active),0.0112 (active),0.0828 (active),0.213 (active),0.347 (active),0.645 (inactive),1.09 (inactive),0.0627 (active)
NS(=O)(=O)c1cc(Cl)c(Cl)c(S(N)(=O)=O)c1 [Dichlorphenamide] (20 µM),0.963,0.998,1.2,0.536,0.902 (inactive),0.966 (inactive),0.572 (inactive),1.06 (inactive),1.01 (inactive),0.995 (inactive),1.03 (inactive),0.54 (inactive)
CC1(C)O[C@@H]2C[C@H]3[C@@H]4CCC5=CC(=O)CC[C@]5(C)[C@@]4(F)[C@@H](O)C[C@]3(C)[C@]2(C(=O)CCl)O1 [Halcinonide] (20 µM),1.17,1.01,1.05,1.07,0.941 (inactive),0.989 (inactive),0.963 (inactive),0.988 (inactive),0.994 (inactive),1.02 (inactive),1.01 (inactive),0.978 (inactive)
COc1cc(C(=O)NC2CCCNC2)cc(OC)c1OC (stereo not drawn) [Troxipide] (20 µM),0.822,1.02,0.99,0.845,0.989 (inactive),1.03 (inactive),1.06 (inactive),0.965 (inactive),0.983 (inactive),0.978 (inactive),0.996 (inactive),1.02 (inactive)
COc1ccc(CNc2nc(N3CCC[C@H]3CO)ncc2C(=O)NCc2ncccn2)cc1Cl [Avanafil] (20 µM),0.96,0.981,0.99,0.992,1.01 (inactive),0.958 (inactive),1.01 (inactive),1.04 (inactive),1 (inactive),1.02 (inactive),0.991 (inactive),1.01 (inactive)
CCCOc1cc(N)ccc1C(=O)OCCN(CC)CC [Propoxycaine hydrochloride] (20 µM),0.975,1.01,1,1.35,0.991 (inactive),1.02 (inactive),1.05 (inactive),0.956 (inactive),0.986 (inactive),0.967 (inactive),1.01 (inactive),1.09 (inactive)
CC(=O)OC[C@H]1O[C@@H]([S-])[C@H](OC(C)=O)[C@@H](OC(C)=O)[C@@H]1OC(C)=O.CCP(CC)CC.[Au+] [Auranofin] (20 µM),0.978,1.02,0.951,0.00158,0.65 (active),0.49 (active),0.05 (active),0.925 (inactive),0.89 (inactive),0.996 (inactive),0.972 (inactive),0.0596 (active)
CCc1cc(C(N)=S)ccn1 [Ethionamide] (20 µM),1.09,1.05,1.03,0.995,0.962 (inactive),1 (inactive),1.02 (inactive),1.05 (inactive),1 (inactive),1 (inactive),1.02 (inactive),1.01 (inactive)
c1ccc2[nH]c(-c3cscn3)nc2c1 [Tiabendazole] (20 µM),1.06,0.991,0.899,0.962,1.12 (inactive),1.01 (inactive),1.02 (inactive),0.997 (inactive),0.964 (inactive),1.04 (inactive),0.979 (inactive),1.04 (inactive)
Cc1ccc2c([nH]c(=O)c3c(=O)cc(C(=O)OCCC(C)C)oc32)c1C [Repirinast] (20 µM),1.15,1.03,0.997,1.08,1.03 (inactive),1.08 (inactive),0.977 (inactive),1.01 (inactive),1 (inactive),1.03 (inactive),0.998 (inactive),0.964 (inactive)
NS(=O)(=O)c1cc2c(cc1C(F)(F)F)NCNS2(=O)=O [Hydroflumethiazide] (20 µM),0.947,1.05,0.989,0.941,0.965 (inactive),0.92 (inactive),0.987 (inactive),1.06 (inactive),1.01 (inactive),1 (inactive),1.01 (inactive),0.935 (inactive)
N[C@@H](C(=O)N[C@@H]1C(=O)N2C(C(=O)O)=C(Cl)CS[C@H]12)c1ccccc1 [Cefaclor hydrate] (20 µM),0.594,0.999,1.06,0.999,0.947 (inactive),0.846 (inactive),0.783 (inactive),0.939 (inactive),1.07 (inactive),1.23 (inactive),1.03 (inactive),0.859 (inactive)
